{"source": "PubChem BioAssay (NCATS)", "note": "Results filed as inconclusive are left out. Entries that show only a call come without a potency. The source made the active and inactive calls. Calls come from the whole dose curve; as a rule, active = well fitted inhibition curve with a large enough effect; inconclusive = small, poorly fitted or top-dose-only effect; inactive = flat fitted curve, though single readings scatter."}
{"biological_target": "Glutathione peroxidase 1 (Homo sapiens) (UniProt P07203)", "sequence (P07203 whole entry, looked up)": "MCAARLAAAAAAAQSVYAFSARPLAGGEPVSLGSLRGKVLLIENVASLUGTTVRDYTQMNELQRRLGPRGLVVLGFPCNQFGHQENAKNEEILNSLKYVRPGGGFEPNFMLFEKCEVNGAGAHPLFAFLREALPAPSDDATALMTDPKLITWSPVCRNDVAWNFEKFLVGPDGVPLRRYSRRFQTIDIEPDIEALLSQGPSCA", "assay": "Primary qHTS Assay for Inhibitors of Recombinant Selenoprotein Glutathione Peroxidase 1 (GPX1) (AID 1845191); note: nearly all actives have a fitted effect of over 65% in size", "conditions": "recombinant GPX1, GR-coupled NADPH fluorescence, 15 min; series mostly up to 48.8 µM", "outline": "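NADPH consumption tracked by fluorescence at 340/450 nm between t=0 and t=15 min, room temperature. Final mix: 10 nM GPX1, 100 nM glutathione reductase, 1 mM GSH, 0.5 mM NADPH, 0.5 mM cumene hydroperoxide, 0.01% BSA; 30 min compound–enzyme preincubation.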"}
{"molecule": "COc1cc2c(cc1OC)[C@@]13CCN4CC5=CCO[C@H]6CC(=O)N2[C@H]1[C@H]6[C@H]5C[C@H]43", "Potency": "inactive"}
{"molecule": "COc1c(C(C)C)cc2c(c1O)[C@@]1(C(=O)O)CCCC(C)(C)C1CC2", "note": "(stereo partly specified)", "Potency": "inactive"}
{"molecule": "CC(CCc1ccc(O)cc1)O[C@@H]1O[C@H](CO[C@H]2OC[C@](O)(CO)[C@H]2O)[C@@H](O)[C@H](O)[C@H]1O", "note": "(stereo partly specified)", "Potency": "inactive"}
{"molecule": "CC(=O)OC1CC(O)C(C)(C)C2CC(OC(C)=O)C3(C)C(CCC4(C)C(c5ccoc5)C(=O)C5OC543)C12C", "note": "(stereo unspecified)", "Potency": "inactive"}
{"molecule": "COC(=O)[C@@]12C(=O)C(C)C(=O)[C@]1(C)C(C)=C[C@H]1[C@]3(C=O)CC[C@H](OC(C)=O)C(C)(C)[C@H]3CC[C@@]12C", "note": "(stereo partly specified)", "Potency": "inactive"}
{"molecule": "CCN1CC2(COC)C3[C@@H](OC)C4C1C3(C1C[C@]3(O)[C@H](OC(=O)c5ccccc5)C1[C@]4(OC(C)=O)[C@@H](O)[C@@H]3OC)[C@H](OC)C[C@H]2O", "note": "(stereo partly specified)", "Potency": "inactive"}
{"molecule": "CC1C/C=C/C(O)C(O)CC/C=C/c2cc(O)cc(O)c2C(=O)O1", "note": "(stereo unspecified)", "Potency": "inactive"}
{"molecule": "CCC1NC(=O)C2C(Cl)C(Cl)CN2C(=O)C(C(C)O)NC(=O)CC(c2ccccc2)NC(=O)C(CO)NC1=O", "note": "(stereo unspecified)", "Potency": "inactive"}
{"molecule": "CCN1C[C@]2(COC)[C@H](O)C[C@H](OC)[C@]34[C@@H]5C[C@]6(O)[C@H](OC(=O)c7ccccc7)[C@@H]5[C@@](O)([C@H]([C@H](OC)[C@H]23)[C@@H]14)[C@@H](O)[C@@H]6OC", "Potency": "inactive"}
{"molecule": "COc1cc(C(=O)O[C@H]2[C@@H]3C=CO[C@@H](O[C@@H]4O[C@H](CO)[C@@H](O)[C@H](O)[C@H]4O)[C@@H]3[C@@]3(CO)O[C@@H]23)ccc1O", "Potency": "inactive"}
{"molecule": "C=CC(C)(O)CC/C=C(\\C)C(=O)O[C@H]1[C@H](O)[C@@H](CO)O[C@@H](OC(=O)[C@]23CCC(C)(C)CC2C2=CCC4[C@@]5(C)CC[C@H](O[C@@H]6O[C@H](CO[C@@H]7OC[C@H](O)[C@H](O)[C@H]7O[C@@H]7OC[C@@H](O)[C@H](O)[C@H]7O)[C@@H](O)[C@H](O)[C@H]6O)C(C)(C)C5CC[C@@]4(C)[C@]2(C)CC3)[C@@H]1OC1OC(C)C(O[C@@H]2OC[C@@H](O)[C@H](O[C@@H]3OC[C@@H](O)[C@H](O)[C@H]3O)[C@H]2O)C(O)C1O", "note": "(stereo partly specified)", "outcome": "inactive [at 9.52 µM]"}
{"molecule": "CN(C)CCc1c[nH]c2ccc(CN3CCN(C)S3(=O)=O)cc12", "Potency": "inactive"}
{"molecule": "CC(=O)O[C@H]1C[C@@H](OC(C)=O)C(C)(C)C2C[C@@H](O)[C@]3(C)C(CC[C@@]4(C)[C@H](C5=CC(=O)OC5O)C[C@H]5O[C@]543)[C@]21C", "note": "(stereo partly specified)", "Potency": "inactive"}
{"molecule": "CC1=CC2/C=C(\\C)CCC(O)C3OC(C)(C)OC3CC(=O)OC23C(=O)NC(CC(C)C)C3C1C", "note": "(stereo unspecified)", "Potency": "inactive"}
{"molecule": "CCCN1CCO[C@H]2c3cc(O)ccc3OC[C@@H]21", "Potency": "inactive"}
{"molecule": "CN1C(=O)c2ccccc2NC(=O)[C@]12O[C@@H]2c1ccccc1", "Potency": "inactive"}
{"molecule": "Cc1cccc(NC(=O)N[C@@H]2N=C(c3ccccc3)c3ccccc3N(C)C2=O)c1", "Potency": "inactive"}
{"molecule": "C[C@@]1(C(=O)O)CC[C@]2(C)CC[C@]3(C)C4=CC(=O)c5cc(O)c(O)cc5[C@]4(C)CC[C@@]3(C)[C@@H]2C1", "Potency": "inactive"}
{"molecule": "CN1C(=O)c2ccccc2NC(=O)C1Cc1ccccc1", "note": "(stereo unspecified)", "Potency": "inactive"}
{"molecule": "Cc1c(Cl)cccc1S(=O)(=O)Nc1nc(CC(=O)N2CCN(C)CC2)cs1", "Potency": "inactive"}
{"molecule": "COC1CC(O[C@H]2CC[C@]3(C=O)C4CC[C@]5(C)[C@@H](C6=CC(=O)OC6)CC[C@]5(O)[C@@H]4CC[C@]3(O)C2)OC(C)C1O[C@@H]1O[C@H](CO)[C@@H](O)[C@H](O)[C@H]1O", "note": "(stereo partly specified)", "Potency": "inactive"}
{"molecule": "CCc1[nH]c2ccc(OC)cc2c1CCN(C)C", "Potency": "inactive"}
{"molecule": "COC(=O)C1(C)CCC(O)C2(C)c3cc(O)c(C(C)C)cc3C(O)C(OC(C)=O)C12", "note": "(stereo unspecified)", "Potency": "inactive"}
{"molecule": "COCC1OC(=O)c2coc3c2C1(C)C1=C(C3=O)C2CCC(=O)C2(C)CC1O", "note": "(stereo unspecified)", "Potency": "inactive"}
{"molecule": "CN[C@H]1[C@H](O)[C@H](O[C@@H]2[C@@H](O)[C@H](O[C@H]3O[C@H]([C@H](C)O)[C@@H](O)[C@H](O)[C@H]3N)[C@@H](N)C[C@H]2N)OC[C@@]1(C)O", "Potency": "inactive"}
{"molecule": "CC(C)(O)[C@H]1O[C@H]2CC[C@@]3(C)[C@@](O)(CC[C@H]4Cc5c([nH]c6ccccc56)[C@@]43C)C2=CC1=O", "Potency": "inactive"}
{"molecule": "C=C[C@H]1CN2CC[C@H]1C[C@@H]2[C@@H](O)c1ccnc2ccccc12", "Potency": "inactive"}
{"molecule": "COC1CC(OC2CCC3(C)C(CCC4C3CCC3(C)C(C5=CC(=O)OC5)C(OC(C)=O)CC43O)C2)OC(C)C1OC1OC(CO)C(O)C(O)C1O", "note": "(stereo unspecified)", "Potency": "inactive"}
{"molecule": "C[C@@](O)(COc1ccc(C#N)cc1)C(=O)Nc1ccc(C#N)c(C(F)(F)F)c1", "Potency": "inactive"}
{"molecule": "C[C@@H]1C(=O)O[C@H]2[C@H](O)[C@@]34[C@@H]5OC(=O)[C@@]3(O[C@@H]3OC(=O)[C@@H](O)[C@@]34[C@H](C(C)(C)C)[C@H]5O)[C@@]12O", "Potency": "inactive"}
{"molecule": "COC1CC(=O)C23C(=O)NC(CC(C)C)C2C(C)=C(C)C(OO)C3/C=C(\\C)CCC(O)C1O", "note": "(stereo unspecified)", "Potency": "inactive"}
